Reference: PubChem BioAssay AID1347417 (National Center for Advancing Translational Sciences (NCATS), 2020)
Hit rate of the full screen: of about 120,000 compounds, about 5,300 (4.4%) were called active. Another 22% or so got no clear call; they are omitted. Shown is part of a subset that was picked to be rich in actives. Unmarked numbers belong to inactive results. The call rests on the fitted dose curve; in most records, active means well fitted inhibition curve with a large enough effect; inconclusive means small, poorly fitted or top-dose-only effect; inactive means no such curve, though single readings can be large or run the other way.

Assay: qHTS Primary assay for Inhibitors of Plasmodium falciparum Dd2 growth in vitro; further: nearly all actives have a fitted effect of over 65% in size;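 on activity, negative = inhibition: plate controls were DMSO vehicle for no effect and reference drug for full effect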
Details: P. falciparum Dd2 growth, SYBR Green, 72 h; series mostly up to 28.9 µM; activity, negative = inhibition: at the top concentration
Outline: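 Readout: SYBR Green fluorescence, 485 nm excitation, 535 nm emission, after ~16 h lysis at 37C. Before that, Dd2-infected red cells (2.5% hematocrit) grew 72 h with compound, 29 uM top final concentration.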
Potency means the concentration at half of the fitted maximal effect.

Row | Compound | outcome | activity, negative = inhibition | Potency
1 | COC[C@@H]1CN(C(=O)COc2cccc(C)c2)C[C@H]1c1nc(C)no1 | – | -10.3% | –
2 | COc1cc2nc(NCC(C)c3ccccc3)n3nc(-c4ccccc4)nc3c2cc1OC (stereo not given) | – | – | 3.55 µM (active)
3 | Cc1sc2cc(C(=O)N(C)C)[nH]c2c1CN1CCCCC1 | inactive | – | –
4 | Cc1ccccc1Nc1nn2c(=O)c3ccc(C(=O)NCCc4ccc(Cl)cc4)cc3nc2s1 | – | – | 3.16 µM (active)
5 | Cc1nc2ncccn2c1C(=O)N[C@@H]1CCOC[C@H]1Oc1ccccn1 | – | -3.97% | –
6 | COc1ccc(CN2C[C@H]3CN(Cc4ccccc4)CCN3C2=O)cc1 | inactive [at 44.1 µM] | – | –
7 | O=C(NCCC1CCN(C(=O)Nc2ccccc2F)CC1)c1ccccc1 | – | -16.1% | –
8 | O=C(c1ccc2cc[nH]c2c1)N1CCCN(c2cc(-c3ccc(Cl)cc3)[nH]n2)CC1 | – | -29.3% | –
9 | CCc1ccccc1NC(=O)c1cnn(-c2ccc(F)cc2)c1C1CCNCC1 | – | -14% | –
10 | Cc1ccc(NC(=O)N2CCc3[nH]c4ccc(F)cc4c3C2)cc1 | – | -6.6% | –
11 | COc1cccc(-n2c(=O)c3c(C)c(C(=O)N(C)C)sc3n(CC(=O)NCCc3ccc(OC)c(OC)c3)c2=O)c1 | – | -23.1% | –
12 | COc1ccc(-c2ccccc2CN)cc1 | – | – | 7.94 µM (active)
13 | O=C(CCc1ccccc1)NCCn1cccc1-c1nc(-c2ccc3c(c2)OCO3)no1 | – | – | 7.08 µM (active)
14 | O=c1[nH]c(C2CCCN(Cc3ccccn3)C2)nn1-c1ccc(Cl)cc1 (stereo not given) | – | – | 1.41 µM (active)
15 | COc1ccc([C@@H]2CN(C(=O)c3c(C)noc3C)[C@@H]3C4CCN(CC4)[C@@H]32)cc1 | – | -8.25% | –
16 | O=C(Nc1ccc2nc(SCCOc3ccccc3)sc2c1)c1ccco1 | – | – | 4.47 µM (active)
17 | Cc1ccc(C2CCN(C(=O)c3cnn(-c4ccccc4Cl)c3C3CCN(C(=O)OC(C)(C)C)CC3)C2)cc1 (stereo not given) | – | – | 3.98 µM (active)
18 | COc1ccc(-c2nc(Cn3c(=O)cc(C)c4c(C)nn(-c5ccccc5)c43)c(C)o2)c(OC)c1 | – | 25.9% | –
19 | O=C(CCC1CCCN(S(=O)(=O)c2ccc(F)cc2)C1)NC1CCS(=O)(=O)C1 (stereo not given) | – | 1.2% | –
20 | O=C(Cn1ccn2nc(-c3ccccc3)c(CO)c2c1=O)Nc1ccc2c(c1)CCC2 | – | -5.37% | –

Row | Compound | outcome | activity, negative = inhibition | Potency
21 | CN[C@@H](CC(C)C)C(=O)N[C@@H]1C=C(C(=O)N[C@@H](Cc2ccc(O)cc2)C(N)=O)C[C@@H](O)[C@@H]1O | inactive | – | –
22 | Cc1cccc(C)c1NC(=O)Cn1ccn2nc(-c3ccccc3)c(CO)c2c1=O | – | 29.5% | –
23 | N#Cc1ccc(S(=O)(=O)N2CC(n3cc(C(=O)NCc4ccccc4)nn3)C2)cc1 | – | -2.08% | –
24 | CN(C)C(=O)c1cccnc1N1CC2CC(C1)[C@H]1CCCC(=O)N1C2 (stereo not given in full) | – | -8.74% | –
25 | CCOc1ccccc1CNC(=O)c1ccc(-n2c(C)cc3c2CCC(C)C3)cc1 (stereo not given) | – | – | 12.6 µM (active)
26 | CC(C)OC(=O)c1ccc(NC(=O)Cn2nc3c(cc2=O)CCCCC3)cc1 | inactive | – | –
27 | COc1ccc(S(=O)(=O)c2cn(C)c3cc(N4CCCCC4)c(F)cc3c2=O)cc1 | – | – | 8.91 µM (active)
28 | CN1C(=O)c2[nH]nc(-c3ccc(F)cc3)c2C1c1ccccn1 (stereo not given) | – | 18.1% | –
29 | Cc1noc(-c2cccn3c(CNC(=O)CCc4ccccc4)nnc23)n1 | inactive | – | –
30 | Cc1cccc(NC(=O)CSc2nc(-c3ccco3)cc(C(F)(F)F)n2)c1C | – | 12.1% | –
31 | O=C(C1CCOCC1)N1CCC2(CC1)CC(N1CCCC1)CCO2 (stereo not given) | – | 45.9% | –
32 | Cc1ccc(Cn2c(=O)n(CCCC(=O)NCc3ccccc3Cl)c(=O)c3ccccc32)cc1 | – | -5.57% | –
33 | Cc1ccc(CN2C[C@H]3CN(C(=O)c4ccc5c(c4)OCO5)CCN3C2=O)cc1 | inactive [at 44.1 µM] | – | –
34 | Cc1c(C(=O)N2CCn3nc(C(O)CO)cc3C2)sc2ccccc12 (stereo not given) | inactive | – | –
35 | CCc1ccc(NC(=O)c2sc3nc4c(cc3c2N)CN(CC)CC4)cc1 | – | – | 11.2 µM (active)
36 | CCc1cc(N2CCN(CC3(O)CCCNC3)CC2)ncn1 (stereo not given) | – | -2.03% | –
37 | CCCCNC(=O)C1CCN(C(=O)c2nnn3c2COC(c2ccc(C)cc2)C3)CC1 (stereo not given) | – | -5.53% | –
38 | CCCS(=O)(=O)N1CCC2(CC1)C(OC)C(=O)N2CC1CC1 (stereo not given) | – | 7.35% | –
39 | CC(C)c1ccc(NC(=O)c2ccc3c(O)c(S(=O)(=O)c4ccccc4)c(=O)[nH]c3c2)cc1 | – | – | 11.2 µM (active)
40 | CC(=O)N1CCc2nc(C3CC3)nc(-c3ccc(Cl)cc3)c2C1 | – | -17.7% [at 44.1 µM] | –

Row | Compound | outcome | activity, negative = inhibition | Potency
41 | Cc1ccc(-n2cnc3cc(C(=O)NCCC4=CCCCC4)ccc32)cc1Cl | inactive | – | –
42 | Cc1ccc(-c2nocc2CCC(=O)N2CCN(c3ccccc3F)CC2)cc1 | inactive | – | –
43 | CC(C)CCN1CCC2(C1)C(=NC1CCCCC1)NC(=O)N2c1cc(F)cc(F)c1 (stereo not given) | – | – | 8.91 µM (active)
44 | COc1cccc([S+](=O)([O-])N2CCC3(C2)C(=NC2CCCCC2)NC(=O)N3c2cccnc2)c1 (stereo not given) | – | -9.4% | –
45 | COCc1cn([C@H]2CO[C@H]3[C@@H]2OC[C@H]3OC(=O)Nc2cccc(C#N)c2)nn1 | inactive [at 44.1 µM] | – | –
46 | CCOC(=O)N1CCC(N2CCN(c3cc(C(C)C)nc(C)n3)CC2)CC1 | inactive | – | –
47 | Cc1nc(N2CCC(NC(=O)c3cnccn3)CC2)cc(C(F)(F)F)n1 | inactive | – | –
48 | COc1cccc(CN2CCN(Cc3ncccc3C)CC2)c1O | – | -14% | –
49 | CC(=O)N1CCN(Cc2cc(F)ccc2Cl)CC(O)C1 (stereo not given) | – | 19.5% | –
50 | CNC(=O)CCC[C@H]1NC[C@@H]2CCCN3CCC[C@H]1[C@H]23 | – | 5.79% | –
51 | CC(C)Oc1cccc(-c2n[nH]c3c2CC(=O)N(Cc2ccccc2)C3)c1 | inactive | – | –
52 | Cc1ccc([C@@H]2CN(Cc3ncc[nH]3)[C@@H]3C4CCN(CC4)[C@@H]32)cc1 | – | -2.87% | –
53 | CN1CCOC(CNc2ncc(C(C)(C)C(=O)O)c(N3CCOCC3)n2)C1 (stereo not given) | – | 5.27% | –
54 | O=C1NCc2ccc(-c3cc4c(ccn4Cc4cccnc4)c(C4=CCOCC4)n3)cc21 | – | -8.48% [at 44.1 µM] | –
55 | O=C(c1cccc(OC2CN(Cc3nccs3)C2)c1)N1CCOCC1 | – | – | 2.51 µM (active)
56 | Cc1cc(C)n(-c2cccc(CN(C)Cc3nc(-c4ccccn4)no3)c2)n1 | – | -4.1% | –
57 | CC(=O)N1CCN(Cc2ccc(C(F)(F)F)c(F)c2)CC(O)C1 (stereo not given) | – | -0.88% | –
58 | O=C1NCc2ccccc2CC12CCCN(CC1CCCCC1)C2 (stereo not given) | – | -23% | –
59 | Cc1ccc(C(=O)Nc2ccc3[nH]c(=O)c(=O)[nH]c3c2)cc1 | – | -15.3% | –
60 | CCn1cc(C(=O)N2CCN(c3cc(Cl)ccc3C)CC2)c(=O)c2cc(S(=O)(=O)N3CCCC3)ccc21 | – | 1.19% | –
